Screens deposited in PubChem BioAssay by National Center for Advancing Translational Sciences (NCATS).
Pf Dd2 growth: Plasmodium falciparum Dd2 growth inhibition; 4.3% of 120,000 active; AID 1347417; P. falciparum Dd2 growth, SYBR Green, 72 h; Potency, µM (highest dose often 28.9 µM), for inactives: top-dose activity, negative = inhibition, usual class: inhibitors; active means well fitted inhibition curve with a large enough effect;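 further: plate controls were DMSO vehicle for no effect and reference drug for full effect; nearly all actives have a fitted effect of over 65% in size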
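Readout: SYBR Green fluorescence, 485 nm excitation, 535 nm emission, after ~16 h lysis at 37C. Before that, Dd2-infected red cells (2.5% hematocrit) grew 72 h with compound, 29 uM top final concentration.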
* marks the source's active call; other numbers are inactive results; i = inactive; [ ] = another dose, or the depositor's remark. This is one part of a sample in which hits are shown more often than they occur. Potency means the concentration at half of the fitted maximal effect.

SMILES	Pf Dd2 growth
O=C(CN1C(=O)NC2(CCOCC2)C1=O)Nc1ccc2c(c1)OCCO2	22.4%
COc1cccc(-c2nc3c(c(SCC(=O)Nc4cc(C)ccc4C)n2)Cc2c(CO)cnc(C)c2O3)c1	40.6%
COc1ccccc1N1CCN(C(=O)C[C@@H]2CCNC[C@@H]2Cc2cc(COc3ccccc3)on2)CC1	-29.0%
CC(C)CN1CCc2[nH]cnc2C12CCN(C(=O)c1n[nH]c3c1CCC3)CC2	-29.0%
O=C(NC1CCN(c2cc(-c3ccccc3)[nH]n2)CC1)c1cccnc1	i
COc1cc(C2CC(=O)Nc3c2c(C)nn3-c2nc(C)cc(C)n2)cc(OC)c1O (stereo not drawn)	-26.5%
O=C(CN1C(=O)NC2(CCOCC2)C1=O)NCc1ccc(Cl)cc1	51.4%
O=C(NC1CC(=O)N(CCCc2ccccc2)C1)c1ccc2c(c1)OCO2 (stereo not drawn)	-3.6%
O=C(c1cncnc1)N1C[C@@H]2C[C@H](C1)c1c(-c3ccc4ccccc4c3)ccc(=O)n1C2	-13.7%[44.1 µM]
O=C(Nc1ccc2c(c1)CCC2)C1CCN(C(=O)c2ncn3c2COC(c2ccc(F)cc2)C3)CC1 (stereo not drawn)	i
CCN(C(=O)CSc1nc2ccccc2[nH]1)c1ccccc1	41.0%[5.79 µM]
Cc1ccc2[nH]c(=O)c(CCC(=O)O)cc2c1	20.8%
Oc1ccccc1CN1CCOC[C@H]1c1ncc(-c2ccc(F)cc2F)[nH]1	3.16µM*
O=C(Nc1nccs1)c1ccc2c(c1)OCCN(CCC(F)(F)F)C2	-7.4%[44.1 µM]
COc1ccc(CCNC(=O)CCCn2c(=O)c3ccccc3n(CC(=O)Nc3c(C)cc(C)cc3C)c2=O)cc1OC	-7.2%
O=C(c1ccccc1F)N1CCCC(c2nn(-c3ccc(F)cc3)c(=O)[nH]2)C1 (stereo not drawn)	-4.4%
COc1ccc(CCNC(=O)C2CCN(S(=O)(=O)c3c(C)noc3/C=C/c3ccc(C)cc3)CC2)cc1OC	-5.2%
Cn1nnnc1SCCCNCc1cc(Br)ccc1OCc1ccccc1F	7.94µM*
NCCC(=O)N1Cc2ccccc2CC2(CCCCN2CC2CCNCC2)C1 (stereo not drawn)	18.1%
C[S+](=O)([O-])N1Cc2ccccc2CC2(CCCCN2Cc2ccccc2)C1 (stereo not drawn)	-27.0%
Cc1ccc2c(CC(=O)Nc3cccc(C(F)(F)F)c3)coc2c1	-20.9%
COc1ccccc1/C=C/C(=O)Nc1nc2n(n1)C(c1ccc(F)cc1)C=C(c1ccccc1)N2 (stereo not drawn)	10µM*
CCOc1ccccc1CN1CCC2(CCN([S+](=O)([O-])c3ccc(C)cc3)CC2)Oc2ccccc21	3.98µM*
Cn1ccc(C(=O)N2CCCC(CCc3ccccc3C(F)(F)F)C2)n1 (stereo not drawn)	-7.2%
CCCC1CCN(C(=O)c2coc(COc3ccc4ccc(OC)cc4c3)n2)C1 (stereo not drawn)	-20.6%
SMILES	Pf Dd2 growth
Cn1nccc1C(=O)N1CC(=O)N(C2CCCCC2)CC(OCc2ccccc2)C1 (stereo not drawn)	-13.5%
CCOC(=O)C1=C(C)N=C2SC=C(CC(=O)NCC3CC3)N2C1c1cc(OC)ccc1OC (stereo not drawn)	i
Cc1noc(C)c1-c1cc(-c2ccccc2C(F)(F)F)cn2cncc12	6.31µM*
CCOC(=O)c1oc2ccc(S(=O)(=O)NCC3Cn4cccc4C(=O)N3C)cc2c1C (stereo not drawn)	12.6µM*
CCc1cc(=O)n(CC(=O)Nc2ccccc2)c(-c2cccc(F)c2)n1	-21.2%
CNC(=O)N1C[C@@H](CN(C)C)[C@H](NS(=O)(=O)c2ccc3c(c2)CCC3)C1	20.7%
CC1=Nc2cc(C(=O)NC3CCC(C)CC3)ccc2Sc2c(C)ccc(C)c21 (stereo not drawn)	11.2µM*
CC1(C)[C@H]2CC[C@@H](CNC(=O)c3ccc(F)cc3)[C@@H]1C2	11.2µM*
CCn1cc(S(=O)(=O)c2cccc(C)c2)c(=O)c2cc(F)c(N3CCCCC3C)cc21 (stereo not drawn)	26.4%
COc1ccc(Cn2c(C3CCN(C(=O)C4(c5ccccc5)CC4)CC3)n[nH]c2=O)cc1	-4.6%
COCCNC(=O)C[C@@H]1C[C@H]2O[C@H](CNC3CCNCC3)[C@@H](O)[C@H]2O1	20.0%[44.1 µM]
Cc1ccc(C(=O)NC2CC(c3nnc(Cn4cccn4)n3C)C2)s1 (stereo not drawn)	-27.1%
Cc1noc([C@@H]2CN(Cc3ccc4c(c3)CCO4)C[C@H]2CO)n1	12.7%
CCCS(=O)(=O)N1CC(COC)C2(CCNCC2)C1 (stereo not drawn)	42.5%
Cc1ncc2c(c1CNC(=O)c1ccccc1-c1nn[nH]n1)CCNC2	-2.6%
O=C(NC1CC1)[C@@H]1CN(Cc2cc(F)c(F)cc2F)C[C@H]1CO	-21.8%
CN(CC1CCOC1)S(=O)(=O)c1ccc(Br)s1 (stereo not drawn)	23.5%[5.79 µM]
